# The source made the active and inactive calls.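 How the source made its calls, unless noted: active means inhibition at or above 50% at 10 µM; inactive means inhibition below 50%.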
# What was measured:
# [1] = inhibitors of TNFa-induced NFkB p65 translocation, primary screen, imaging, HUVEC, MLSMR starter and 10KST1 sets (AID 438;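 active means inhibition above 20% together with a positive visual image hit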;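 further: compound added about 3h40 before a 20 min TNFalpha stimulation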;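 on inhibition: signal is the nuclear over cytoplasmic p65 intensity ratio per well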); settings: HUVEC TNFa-induced p65 nuclear translocation; cell count: measured here: nuclei count (cytotoxicity indicator), at 2.08 µM; inhibition: at 2 µM, stronger effect = higher value, 0% TNFa-plus-vehicle, 100% no-TNFa wells
# [2] = inhibitors of mutant huntingtin aggregation, primary screen, imaging, exon1htt(103Q)mCFP cells, high-content imaging (AID 483;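 active means visual image review flags a hit and inhibition of aggregation exceeds 20%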;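 further: compound exposure lasted 3 days before fixation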;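 on nuclei count: percent of the per-plate median nuclei count of sample wells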); settings: exon1htt(103Q)mCFP cell line, aggregate imaging, at 2 µM; inhibition of aggregation: stronger effect = higher value; nuclei count: measured here: cell count, toxicity
# [3] = inhibitors of E-selectin induction by TNFa, primary screen, imaging, HUVEC, immunofluorescence, MLSMR starter and 10KST1 sets (AID 487;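 active means visually confirmed hit in the image check and inhibition above 20%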;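 on inhibition: signal is fraction of cell area covered by stained E-selectin grains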;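 on nuclei count: 100% = median nuclei count of all wells on the same plate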); settings: HUVEC TNFalpha-induced E-selectin immunofluorescence imaging, at 2 µM; inhibition: stronger effect = higher value; nuclei count: measured here: cell number, toxicity
# [4] = target: Voltage-gated potassium channel subunit beta-2 (Rattus norvegicus) (UniProt P62483); assay: KvBeta enzyme negative modulators, primary screen, biochemical, NADPH fluorescence (AID 622;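 active means fluorescence slope higher than the sample average by over 3 SD, cut at about -0.22 in these data, passing the limit was not always enough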;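 further: slope of raw intensity against log time taken from 70 to 1610 s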); settings: recombinant KvBeta, 4-cyanobenzaldehyde reduction, at 10 µM, stronger effect = higher value
# [5] = target: Voltage-gated potassium channel subunit beta-2 (Rattus norvegicus) (UniProt P62483); assay: KvBeta positive modulators, primary screen, biochemical, NADPH fluorescence (AID 623;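 active means NADPH fluorescence slope more negative than the mean of all samples by about 3 SD, 99.7% confidence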;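 further: fluorescence intensity change per second fitted from 20 to 320 s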); settings: Recombinant KvBeta, NADPH fluorescence decrease slope, 10 min; at 10 µM; stronger effect = lower value
# [6] = target: Alpha-2C adrenergic receptor (Homo sapiens) (UniProt P18825); assay: modulators of alpha2C/GIRK thallium flux, primary screen, cell-based, HEK293 alpha2C/GIRK1/2 (AID 624;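 active means fluorescence slope after compound addition differing from the mean of all screened samples at 99.7% confidence, in either direction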;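 further: slope of fluorescence ratio to pre-addition baseline per second over 15 to 24 s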); settings: thallium flux BTC fluorescence, at 10 µM, actives lie on both sides
# [7] = inhibitors of Sendai virus-induced IRF3 signaling, primary screen, TLR/RLR signaling modifier project, cell-based, Sendai virus stimulus, luciferase, 10K MLSCN set (AID 602276); settings: HEK293 RL24 IRF3 luciferase reporter, at 10 µM, stronger effect = higher value;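 further: firefly luciferase from ISG56 promoter only with Renilla not read in this screen; 0% = Sendai virus plus DMSO and 100% = medium plus DMSO without virus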
# [8] = inhibitors of poly I:C-induced TLR3 signaling, primary screen, cell-based, poly I:C stimulus, luciferase, 10K MLSCN set (AID 602277;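 active means inhibition of the reporter signal at or above 50%; inactive means inhibition below 50%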); settings: HEK293-TLR3 RL24 IRF3 luciferase reporter, at 10 µM, stronger effect = higher value
# Sequence of Voltage-gated potassium channel subunit beta-2 (Rattus norvegicus) (P62483 whole entry, looked up): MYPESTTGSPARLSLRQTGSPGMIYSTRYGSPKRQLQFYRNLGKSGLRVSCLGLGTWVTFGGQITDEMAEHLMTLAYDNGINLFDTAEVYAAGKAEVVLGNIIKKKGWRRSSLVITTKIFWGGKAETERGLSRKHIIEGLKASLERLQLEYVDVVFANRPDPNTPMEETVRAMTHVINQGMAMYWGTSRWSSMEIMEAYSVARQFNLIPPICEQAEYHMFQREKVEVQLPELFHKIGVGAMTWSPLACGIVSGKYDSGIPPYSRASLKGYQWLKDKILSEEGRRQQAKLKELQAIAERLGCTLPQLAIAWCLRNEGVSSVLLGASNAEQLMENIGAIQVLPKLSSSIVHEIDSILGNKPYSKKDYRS
# Sequence of Alpha-2C adrenergic receptor (Homo sapiens) (P18825 whole entry, looked up): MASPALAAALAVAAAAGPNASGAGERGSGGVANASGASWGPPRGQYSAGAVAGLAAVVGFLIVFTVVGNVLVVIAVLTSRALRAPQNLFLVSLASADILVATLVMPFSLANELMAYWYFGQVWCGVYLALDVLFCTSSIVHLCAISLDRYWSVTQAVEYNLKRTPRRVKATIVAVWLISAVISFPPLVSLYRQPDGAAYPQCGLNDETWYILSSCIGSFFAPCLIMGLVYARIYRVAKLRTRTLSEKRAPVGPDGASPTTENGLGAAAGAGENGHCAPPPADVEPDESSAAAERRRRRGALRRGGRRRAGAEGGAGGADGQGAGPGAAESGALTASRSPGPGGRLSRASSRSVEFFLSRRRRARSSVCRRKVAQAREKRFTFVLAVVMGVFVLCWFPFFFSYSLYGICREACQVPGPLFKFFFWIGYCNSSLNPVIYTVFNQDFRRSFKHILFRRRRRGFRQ
Structure (SMILES),cell count [1],inhibition [1],inhibition of aggregation [2],nuclei count [2] [%],inhibition [3],nuclei count [3] [%],fluorescence slope [4],NADPH fluorescence slope [5],slope [6],inhibition [7],inhibition [8]
COc1ccc2[nH]c(=O)c(CN(C(=O)c3ccncc3)C(C)C)cc2c1,438,-6.2% (inactive),4.6% (inactive),120,-13% (inactive),147,-0.448 (inactive),-5.5e-05 (inactive),0.00387 (inactive),8.68% (inactive),37.7% (inactive)
COc1ccc(Cn2nnnc2C(c2cccnc2)N2CCN(c3ccc(O)cc3)CC2)cc1 (centres undefined),682,-7.2% (inactive),-1.9% (inactive),92.7,-51.9% (inactive),117,-0.514 (inactive),-5.3e-05 (inactive),0.00403 (inactive),15% (inactive),21.3% (inactive)
CCOc1ccc(NS(=O)(=O)c2ccc(OCC(=O)N3CCCC3)cc2)cc1,422,-15.4% (inactive),43.4% (active),98.7,-56.1% (inactive),169,-0.465 (inactive),-4.2e-05 (inactive),0.00531 (inactive),8.25% (inactive),13.9% (inactive)
CN(c1ccc(OCc2nnc(-c3ccccc3)o2)cc1)S(=O)(=O)c1ccccc1,587,10.1% (inactive),13.2% (inactive),95,21.6% (inactive),82,-0.335 (inactive),-5.4e-05 (inactive),0.00414 (inactive),11.5% (inactive),-5.42% (inactive)
C=CCc1cc(OC)ccc1OCC(O)CN1CCN(c2ccc(OC)cc2)CC1 (centres undefined),402,2.5% (inactive),1.9% (inactive),105,-16.2% (inactive),106,-0.629 (inactive),7.7e-07 (inactive),0.00605 (inactive),12.2% (inactive),22.6% (inactive)
C=CCn1c(=O)c2ccccc2n2c(SCC(=O)Nc3cc(C)on3)nnc12,469,-22.4% (inactive),-23.3% (inactive),113,-50.6% (inactive),153,-0.605 (inactive),-4.3e-05 (inactive),0.00622 (inactive),3.33% (inactive),5.94% (inactive)
O=C(CSc1nnc2scc(-c3ccccc3)n12)Nc1nsc(-c2ccccc2)n1,673,-14.1% (inactive),2.8% (inactive),107,34.5% (inactive),97.5,-0.381 (inactive),1.4e-05 (inactive),0.00626 (inactive),9.78% (inactive),-32.6% (inactive)
O=C1N=C(N2CCOCC2)CS1,309,3.4% (inactive),-6.9% (inactive),90.7,36% (inactive),95.1,-0.519 (inactive),-1.2e-05 (inactive),0.00426 (inactive),6.09% (inactive),10.7% (inactive)
Cc1oc(-c2ccccc2F)nc1CS(=O)(=O)CC(=O)NCc1ccco1,753,-1.1% (inactive),4.5% (inactive),102,-29.4% (inactive),107,-0.539 (inactive),-1.9e-05 (inactive),0.00692 (inactive),0.0639% (inactive),22.5% (inactive)
COc1ccccc1-c1nnc(SCC(=O)NC2CCCCC2)o1,490,-7.8% (inactive),-6.8% (inactive),76,-86% (inactive),104,-0.56 (inactive),5e-05 (inactive),0.00636 (inactive),-1.61% (inactive),30.3% (inactive)
CC(=O)c1ccc(NC(=O)C2CCN(S(=O)(=O)c3cccc4cccnc34)CC2)cc1,591,8.3% (inactive),-7.6% (inactive),102,-11.2% (inactive),115,-0.559 (inactive),-1.3e-05 (inactive),0.0063 (inactive),14.2% (inactive),32.1% (inactive)
O=C(Cn1c(=O)oc2ccccc21)Nc1ccc(S(=O)(=O)N2CCCCC2)cc1,392,0.3% (inactive),-5.3% (inactive),89.6,-75.3% (inactive),126,-0.504 (inactive),-2.7e-05 (inactive),0.00415 (inactive),7.3% (inactive),14.4% (inactive)
O=C(CSc1nnc(COc2ccc(Cl)cc2)o1)N1CCN(c2ccccc2)CC1,359,-0.5% (inactive),-18.8% (inactive),98.2,-83.8% (inactive),110,-0.501 (inactive),-3.2e-06 (inactive),0.00706 (inactive),5.53% (inactive),-9% (inactive)
COc1ccc(-c2nnn(CC(=O)c3ccc4c(c3)OCCO4)n2)cc1OC,507,-17.7% (inactive),-8.1% (inactive),122,17.9% (inactive),126,-0.48 (inactive),-4.4e-05 (inactive),0.00479 (inactive),19.3% (inactive),19.3% (inactive)
